# Data as given in PubChem BioAssay (NCATS).
# Records with an inconclusive call do not appear. A call without a number means that no potency is given here. A number with no mark means an inactive call. Active and inactive are the calls of the source. Calls follow the shape of the dose curve; as a rule, active = well fitted activation curve with a large enough effect; inconclusive = small, poorly fitted or top-dose-only effect; inactive = no such curve, though single readings can be large or run the other way.
# Molecular target: Rap guanine nucleotide exchange factor 4 (Homo sapiens) (UniProt Q8WZA2)
# Sequence (Q8WZA2 whole entry, looked up): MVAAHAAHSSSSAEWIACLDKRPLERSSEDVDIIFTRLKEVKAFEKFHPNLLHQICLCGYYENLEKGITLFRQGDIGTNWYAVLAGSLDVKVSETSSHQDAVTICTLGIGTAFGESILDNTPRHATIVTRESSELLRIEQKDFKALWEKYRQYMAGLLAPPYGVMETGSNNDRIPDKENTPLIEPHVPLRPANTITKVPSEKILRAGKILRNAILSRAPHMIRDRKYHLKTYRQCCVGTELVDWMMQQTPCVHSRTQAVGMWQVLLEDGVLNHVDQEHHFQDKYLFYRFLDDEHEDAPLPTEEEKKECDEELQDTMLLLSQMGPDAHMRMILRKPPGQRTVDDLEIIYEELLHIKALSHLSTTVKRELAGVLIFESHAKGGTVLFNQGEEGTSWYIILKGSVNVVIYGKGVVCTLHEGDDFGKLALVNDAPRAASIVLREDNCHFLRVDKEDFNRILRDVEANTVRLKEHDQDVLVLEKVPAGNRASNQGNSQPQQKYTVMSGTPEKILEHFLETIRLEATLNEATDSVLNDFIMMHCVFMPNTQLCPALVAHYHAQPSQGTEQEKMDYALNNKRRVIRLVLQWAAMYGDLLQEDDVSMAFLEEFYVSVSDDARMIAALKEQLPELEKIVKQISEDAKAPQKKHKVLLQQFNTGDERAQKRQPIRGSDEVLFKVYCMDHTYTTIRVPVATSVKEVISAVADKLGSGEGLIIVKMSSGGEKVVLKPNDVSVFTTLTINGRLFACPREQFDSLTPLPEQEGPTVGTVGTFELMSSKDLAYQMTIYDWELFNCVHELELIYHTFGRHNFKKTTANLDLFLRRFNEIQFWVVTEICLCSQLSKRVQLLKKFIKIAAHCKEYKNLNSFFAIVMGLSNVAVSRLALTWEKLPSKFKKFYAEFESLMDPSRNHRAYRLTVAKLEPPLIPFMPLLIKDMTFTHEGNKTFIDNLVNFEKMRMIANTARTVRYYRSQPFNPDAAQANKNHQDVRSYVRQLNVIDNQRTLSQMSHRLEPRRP
# Experiment: Confirmatory qHTS for agonist of cAMP-regulated guanine nucleotide exchange factor 4 (EPAC2) (AID 1645884);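 also: nucleotide exchange releases bodipy-GDP from Rap1 and this lowers its fluorescence; nearly all actives have a fitted effect of over 65% in size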
# Conditions: EPAC2 GEF activity, Rap1B-BODIPY-GDP fluorescence; series mostly up to 154 µM
# Potency is read from the fitted curve at half-maximal effect.
Compound,Potency,activation
Cc1nn(CCc2nn[nH]n2)c2nc(-c3ccc(C4CCCCC4)cc3)cc(C(F)(F)F)c12,inactive,–
O=C(NS(=O)(=O)c1ccc2ccc(S(=O)(=O)NCCSc3ccccc3)cc2c1)c1cccc2ccccc12,inactive,–
CCOC(=O)C1CCCN(C(=O)C(C)(C)Oc2ccc(Cl)cc2)C1 (stereo unspecified),inactive,–
O=C(CNC(=O)c1sc2ccccc2c1Cl)Nc1ccccc1F,–,"11.8% [at 17.1 µM, percent relative to cAMP agonist control]"
CCOc1c(OC)cccc1C1CC(=O)Nc2cc3c(cc21)OCCO3 (stereo unspecified),inactive,–
Cc1ccc(S(=O)(=O)/N=C2\C=C(Nc3cccc(C(=O)O)c3)C(=O)c3ccccc32)c(C)c1,inactive,–
CS/C(N)=N/N=C/c1c(O)ccc2ccccc12,inactive,–
CC(=O)c1c(C(C)=O)c(C)n(-c2nc(-c3ccccc3)c(C)s2)c1C,inactive,–
CC(C)CNC(=O)c1c(-c2ccccc2)c(-c2ccccc2)nn(C)c1=O,inactive,–
O=C1CSC2(C(=O)N(Cc3cccc(C(F)(F)F)c3)c3ccccc32)N1c1ccc(F)c(F)c1 (stereo unspecified),inactive,–
O=[N+]([O-])c1ccc(Cc2ccccn2)c([N+](=O)[O-])c1,inactive,–
OCC[n+]1ccc(/C=C/c2c[nH]c3ccccc23)cc1,100 µM (active),–
COc1ccc(C2c3c(ncn(CCCO)c3=N)Oc3ccc4ccccc4c32)cc1 (stereo unspecified),–,"3.99% [at 17.1 µM, percent relative to cAMP agonist control]"
CC1(C(=O)O)CCC2(C)CCC3(C)C(=CC(=O)C4C5(C)CCC(=O)C(C)(C)C5CCC43C)C2C1 (stereo unspecified),inactive,–
C[C@@H](c1ccccc1)N1Cc2ccccc2Oc2cc(Br)ccc2S1(=O)=O,inactive,–
COc1ccccc1Oc1ccnc2cc(Cl)ccc12,–,"3.38% [at 17.1 µM, percent relative to cAMP agonist control]"
Cc1ccc(NC(=O)c2ccc(CN3CC(=O)N4CCCCC4C3=O)cc2)c(C)c1 (stereo unspecified),inactive,–
O=C1NC(=O)/C(=C/c2ccccn2)S1,inactive,–

Compound,Potency,activation
Cc1ccc(F)c(NC(=O)/C(C#N)=C(\O)c2ccc(C(C)(C)C)cc2)c1,–,"-11.9% [at 17.1 µM, percent relative to cAMP agonist control]"
N#Cc1c(-c2ccccc2)nc(SCc2ccc(Cl)cc2)[nH]c1=O,inactive,–
CCOC(=O)Cn1c(=O)oc2cc(S(=O)(=O)Nc3c(C)cc(C)cc3C)ccc21,–,"4.43% [at 17.1 µM, percent relative to cAMP agonist control]"
COc1ccc(-c2nnc(SCC(=O)c3ccco3)n2-c2ccccc2)cc1,–,"3.77% [at 17.1 µM, percent relative to cAMP agonist control]"
O=[N+]([O-])c1cc([N+](=O)[O-])c2nonc2c1Nc1ccc(O)cc1,inactive,–
Cc1ccc(Cl)cc1NC(=O)c1ccccc1OCC(=O)Nc1ccc(Cl)cc1,–,"0.829% [at 17.1 µM, percent relative to cAMP agonist control]"
CCCCCC1CCC(c2ccc(C(N)=O)cc2)CC1 (stereo unspecified),inactive,–
O=CN(CCN(C=O)CN1CCCCC1)CN1CCCCC1,inactive,–
Cc1ccccc1N(CC(=O)NC1CCCC1)C(=O)c1csnn1,–,"-0.443% [at 17.1 µM, percent relative to cAMP agonist control]"
COc1cc(OC)c(CNC2CCCCCC2)cc1Br,inactive,–
COCCN(C)Cc1nc(C(c2ccccc2)c2ccccc2)no1,inactive,–
CCC1CCCCN1CCCNC(=O)c1ccc(CS(=O)(=O)Cc2ccccc2F)o1 (stereo unspecified),inactive,–
O=C1/C(=C/c2ccc(F)cc2)SC(=S)N1NS(=O)(=O)c1ccccc1,inactive,–
Cc1nc2c(C(=O)NCCC(C)C)c[nH]n2c(=O)c1Cl,inactive,–
Cc1cnc(C(=O)N(c2ccc(N3CCOCC3)cc2)C2C(=O)Nc3ccccc3N=C2c2ccc(F)cc2)cn1 (stereo unspecified),inactive,–
COc1ccccc1-n1c(-c2ccccc2)c[n+]2c1CCc1ccccc1-2,inactive,–
Cc1cccc(NC(=O)CN2C(=O)S/C(=C\c3ccc(O)c([N+](=O)[O-])c3)C2=O)c1,inactive,–
CCOC(=O)C1=CCN(S(=O)(=O)c2ccc(C)cc2)C1c1cccs1 (stereo unspecified),–,"5.63% [at 17.1 µM, percent relative to cAMP agonist control]"
